Data taken from paper PMC7862700, “An all-to-all approach to the identification of sequence-specific readers for epigenetic DNA modifications on cytosine”.

Experiments:
Experiment in all cases: DAPPL (digital affinity profiling via proximity ligation, sequencing); 10 mM Tris-HCl pH 7.5, 50 mM NaCl, 1 mM DTT, 4% glycerol, room temperature, 30 min; GST-TFs on glutathione beads, 16-mer random dsDNA library, 0.1% formaldehyde crosslink after washing; high values mean tight binding
[1] = biological target: T1, FLI1 (Homo sapiens, UniProt Q01543 1-452); settings: protein: recombinant; tags: N-terminal GST; dsDNA, one strand shown
T1 sequence: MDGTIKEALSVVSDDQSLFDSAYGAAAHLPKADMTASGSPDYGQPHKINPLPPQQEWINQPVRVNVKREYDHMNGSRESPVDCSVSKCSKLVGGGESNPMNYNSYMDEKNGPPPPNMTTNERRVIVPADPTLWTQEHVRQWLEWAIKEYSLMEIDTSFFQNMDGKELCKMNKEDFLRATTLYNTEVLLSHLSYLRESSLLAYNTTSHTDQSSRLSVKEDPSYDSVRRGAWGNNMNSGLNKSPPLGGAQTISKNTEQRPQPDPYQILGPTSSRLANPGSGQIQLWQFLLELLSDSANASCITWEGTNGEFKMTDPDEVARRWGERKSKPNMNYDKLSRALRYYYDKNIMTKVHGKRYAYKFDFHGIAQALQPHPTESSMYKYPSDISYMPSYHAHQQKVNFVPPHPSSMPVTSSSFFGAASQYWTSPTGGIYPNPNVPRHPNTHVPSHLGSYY
Outline: (§1)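 Pools were built from human transcription factors expressed in yeast as GST fusions, captured on glutathione beads and DNA-barcoded, along with a tag-only sample. Incubation with 200 nmole of a 16-mer random double-stranded DNA library lasted 30 min at room temperature in Tris/NaCl/DTT/glycerol buffer, and was followed by washing, 0.1% formaldehyde crosslinking, proximity ligation, PCR amplification and Illumina NextSeq500 sequencing. Binding signal is the quotient of each hexamer's read frequency for a factor and its frequency for the tag-only sample.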

[2] = biological target: T2, ELK1 (Homo sapiens, UniProt P19419 1-428); settings: protein: recombinant; tags: N-terminal GST; dsDNA, one strand shown
T2 sequence: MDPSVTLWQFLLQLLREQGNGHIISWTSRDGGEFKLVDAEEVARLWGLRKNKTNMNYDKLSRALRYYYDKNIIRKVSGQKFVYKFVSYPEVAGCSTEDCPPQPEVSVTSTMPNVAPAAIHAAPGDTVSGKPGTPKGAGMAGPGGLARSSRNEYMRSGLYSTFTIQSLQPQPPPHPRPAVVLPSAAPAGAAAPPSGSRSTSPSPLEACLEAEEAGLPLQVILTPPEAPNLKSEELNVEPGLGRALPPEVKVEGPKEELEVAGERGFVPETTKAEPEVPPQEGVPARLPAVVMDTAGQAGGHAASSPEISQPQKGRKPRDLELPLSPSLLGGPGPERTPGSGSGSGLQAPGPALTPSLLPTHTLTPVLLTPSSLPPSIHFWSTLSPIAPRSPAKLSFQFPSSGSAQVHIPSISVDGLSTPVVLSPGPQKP
Outline: as §1

[3] = biological target: T3, GABPA (Homo sapiens, UniProt Q06546 1-454); settings: protein: recombinant; tags: N-terminal GST; dsDNA, one strand shown
T3 sequence: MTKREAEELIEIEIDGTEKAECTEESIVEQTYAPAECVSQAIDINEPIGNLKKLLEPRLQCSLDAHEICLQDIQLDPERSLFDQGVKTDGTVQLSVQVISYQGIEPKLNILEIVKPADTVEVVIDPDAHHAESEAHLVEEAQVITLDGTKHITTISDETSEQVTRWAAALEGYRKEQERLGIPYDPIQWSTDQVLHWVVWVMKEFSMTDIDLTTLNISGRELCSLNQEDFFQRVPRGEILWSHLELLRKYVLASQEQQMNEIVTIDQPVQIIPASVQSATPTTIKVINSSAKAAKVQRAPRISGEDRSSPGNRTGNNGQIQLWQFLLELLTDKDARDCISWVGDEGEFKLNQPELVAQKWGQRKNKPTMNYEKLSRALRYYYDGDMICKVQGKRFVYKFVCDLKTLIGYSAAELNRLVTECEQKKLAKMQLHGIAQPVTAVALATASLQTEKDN
Outline: as §1

[4] = biological target: T4, ERG (Homo sapiens, UniProt P11308 1-479); settings: protein: recombinant; tags: N-terminal GST; dsDNA, one strand shown
T4 sequence: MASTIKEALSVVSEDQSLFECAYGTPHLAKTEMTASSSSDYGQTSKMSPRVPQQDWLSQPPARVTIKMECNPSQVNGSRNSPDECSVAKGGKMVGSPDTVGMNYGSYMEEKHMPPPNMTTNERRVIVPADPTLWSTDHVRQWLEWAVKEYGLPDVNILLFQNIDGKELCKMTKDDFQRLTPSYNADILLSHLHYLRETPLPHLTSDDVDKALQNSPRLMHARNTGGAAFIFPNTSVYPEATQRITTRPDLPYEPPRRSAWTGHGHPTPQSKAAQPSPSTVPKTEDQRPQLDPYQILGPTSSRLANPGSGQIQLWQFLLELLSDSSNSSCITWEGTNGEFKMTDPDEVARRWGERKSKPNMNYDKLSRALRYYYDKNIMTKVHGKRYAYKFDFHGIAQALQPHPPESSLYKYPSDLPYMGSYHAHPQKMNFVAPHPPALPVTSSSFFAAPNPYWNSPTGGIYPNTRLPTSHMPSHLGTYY
Outline: as §1

[5] = biological target: ELF1 (Homo sapiens, UniProt P32519 1-619); settings: protein: recombinant; tags: N-terminal GST; dsDNA, one strand shown
ELF1, sequence (P32519 whole entry): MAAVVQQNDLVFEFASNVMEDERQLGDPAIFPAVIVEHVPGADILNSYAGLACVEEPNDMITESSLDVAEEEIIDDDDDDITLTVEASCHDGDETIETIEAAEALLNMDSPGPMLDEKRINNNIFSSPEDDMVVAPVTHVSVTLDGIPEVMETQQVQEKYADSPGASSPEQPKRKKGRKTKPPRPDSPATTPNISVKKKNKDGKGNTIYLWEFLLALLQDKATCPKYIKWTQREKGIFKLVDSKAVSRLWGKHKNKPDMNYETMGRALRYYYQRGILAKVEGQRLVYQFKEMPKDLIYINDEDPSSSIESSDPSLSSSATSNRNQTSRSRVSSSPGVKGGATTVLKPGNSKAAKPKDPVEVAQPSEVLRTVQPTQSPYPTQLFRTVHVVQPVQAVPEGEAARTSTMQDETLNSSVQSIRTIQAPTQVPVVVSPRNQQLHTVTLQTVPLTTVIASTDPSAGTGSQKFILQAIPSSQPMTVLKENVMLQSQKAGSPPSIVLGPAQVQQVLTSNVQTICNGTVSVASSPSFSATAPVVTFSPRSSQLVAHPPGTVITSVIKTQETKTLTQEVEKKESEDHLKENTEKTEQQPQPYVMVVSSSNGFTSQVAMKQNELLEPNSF
Outline: as §1

[6] = biological target: T5, EHF (Homo sapiens, UniProt Q9NZC4 1-300); settings: protein: recombinant; tags: N-terminal GST; dsDNA, one strand shown
T5 sequence: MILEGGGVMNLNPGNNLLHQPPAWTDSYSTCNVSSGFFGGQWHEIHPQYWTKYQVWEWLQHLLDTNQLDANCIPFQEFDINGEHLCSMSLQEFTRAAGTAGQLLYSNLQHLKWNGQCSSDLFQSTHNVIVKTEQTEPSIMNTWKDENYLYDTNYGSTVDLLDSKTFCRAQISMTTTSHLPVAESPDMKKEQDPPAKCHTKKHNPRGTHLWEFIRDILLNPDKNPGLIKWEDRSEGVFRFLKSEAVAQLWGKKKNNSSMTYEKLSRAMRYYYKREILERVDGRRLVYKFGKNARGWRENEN
Outline: as §1

[7] = biological target: SPI1 (Homo sapiens, UniProt P17947 1-270); settings: protein: recombinant; tags: N-terminal GST; dsDNA, one strand shown
Outline: as §1

[8] = biological target: SPIB (Homo sapiens, UniProt Q01892 1-262); settings: protein: recombinant; tags: N-terminal GST; dsDNA, one strand shown
SPIB, sequence (Q01892 whole entry): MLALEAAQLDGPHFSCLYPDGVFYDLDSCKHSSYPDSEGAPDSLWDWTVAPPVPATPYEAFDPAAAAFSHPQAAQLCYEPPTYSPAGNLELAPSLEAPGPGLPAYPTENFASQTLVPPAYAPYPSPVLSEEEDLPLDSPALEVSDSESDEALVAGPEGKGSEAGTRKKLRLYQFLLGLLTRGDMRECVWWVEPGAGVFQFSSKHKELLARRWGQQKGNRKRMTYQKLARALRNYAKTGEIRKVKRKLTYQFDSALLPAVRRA
Outline: as §1

[9] = biological target: T6, ELK3 (Homo sapiens, UniProt P41970 1-407); settings: protein: recombinant; tags: N-terminal GST; dsDNA, one strand shown
T6 sequence: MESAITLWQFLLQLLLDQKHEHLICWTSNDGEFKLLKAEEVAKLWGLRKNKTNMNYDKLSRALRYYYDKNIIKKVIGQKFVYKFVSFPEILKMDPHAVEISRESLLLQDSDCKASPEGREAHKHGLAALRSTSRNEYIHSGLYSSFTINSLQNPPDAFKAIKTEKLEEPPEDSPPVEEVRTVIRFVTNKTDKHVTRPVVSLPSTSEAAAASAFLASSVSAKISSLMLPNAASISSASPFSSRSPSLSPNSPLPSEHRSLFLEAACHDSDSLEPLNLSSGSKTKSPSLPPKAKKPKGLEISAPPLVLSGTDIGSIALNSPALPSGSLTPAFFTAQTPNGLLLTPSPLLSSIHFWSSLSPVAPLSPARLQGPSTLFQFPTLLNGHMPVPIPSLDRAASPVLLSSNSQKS
Outline: as §1

[10] = biological target: T7, FEV (Homo sapiens, UniProt Q99581 1-238); settings: protein: recombinant; tags: N-terminal GST; dsDNA, one strand shown
T7 sequence: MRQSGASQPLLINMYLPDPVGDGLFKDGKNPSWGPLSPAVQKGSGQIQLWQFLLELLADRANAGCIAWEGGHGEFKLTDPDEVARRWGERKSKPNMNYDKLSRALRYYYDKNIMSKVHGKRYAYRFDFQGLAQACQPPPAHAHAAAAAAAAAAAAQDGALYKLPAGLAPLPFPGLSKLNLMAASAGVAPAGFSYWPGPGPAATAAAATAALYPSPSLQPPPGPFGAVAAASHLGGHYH
Outline: as §1

[11] = biological target: ETV5 (Homo sapiens, UniProt P41161 1-510); settings: protein: recombinant; tags: N-terminal GST; dsDNA, one strand shown
ETV5, sequence (P41161 whole entry): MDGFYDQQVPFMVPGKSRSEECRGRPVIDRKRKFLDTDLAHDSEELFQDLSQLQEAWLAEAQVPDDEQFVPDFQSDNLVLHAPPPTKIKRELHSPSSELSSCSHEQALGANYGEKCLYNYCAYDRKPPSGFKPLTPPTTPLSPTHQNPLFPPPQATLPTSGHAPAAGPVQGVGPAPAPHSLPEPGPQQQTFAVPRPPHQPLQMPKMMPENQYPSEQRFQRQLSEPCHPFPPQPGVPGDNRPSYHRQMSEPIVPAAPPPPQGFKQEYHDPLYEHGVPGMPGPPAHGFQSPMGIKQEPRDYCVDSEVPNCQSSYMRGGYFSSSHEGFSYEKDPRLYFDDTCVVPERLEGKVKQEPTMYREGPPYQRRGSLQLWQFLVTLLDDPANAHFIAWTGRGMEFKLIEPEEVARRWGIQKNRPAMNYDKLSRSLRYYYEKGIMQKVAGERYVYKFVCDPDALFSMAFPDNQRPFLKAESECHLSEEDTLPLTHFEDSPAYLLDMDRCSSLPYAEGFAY
Outline: as §1

[12] = biological target: HSF1 (Homo sapiens, UniProt Q00613 1-529); settings: protein: recombinant; tags: N-terminal GST; chain copies: 3; dsDNA, one strand shown
HSF1, sequence (Q00613 whole entry): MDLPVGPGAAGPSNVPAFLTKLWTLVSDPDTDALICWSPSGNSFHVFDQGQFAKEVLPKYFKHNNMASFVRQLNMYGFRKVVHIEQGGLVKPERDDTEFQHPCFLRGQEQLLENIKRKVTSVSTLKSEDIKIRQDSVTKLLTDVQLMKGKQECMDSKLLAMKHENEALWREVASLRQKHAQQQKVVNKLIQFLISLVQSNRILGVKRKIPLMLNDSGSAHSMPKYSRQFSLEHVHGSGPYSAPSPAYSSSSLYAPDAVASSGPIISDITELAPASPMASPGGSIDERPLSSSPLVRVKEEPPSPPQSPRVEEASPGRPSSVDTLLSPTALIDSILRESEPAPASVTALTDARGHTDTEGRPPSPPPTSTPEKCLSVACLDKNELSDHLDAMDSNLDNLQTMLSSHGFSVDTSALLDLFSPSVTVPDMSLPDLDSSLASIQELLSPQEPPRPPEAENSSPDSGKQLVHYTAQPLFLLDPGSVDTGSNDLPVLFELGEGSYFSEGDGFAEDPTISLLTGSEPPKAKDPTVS
Outline: as §1

[13] = biological target: T8, SPIC (Homo sapiens, UniProt Q8N5J4 1-248); settings: protein: recombinant; tags: N-terminal GST; dsDNA, one strand shown
T8 sequence: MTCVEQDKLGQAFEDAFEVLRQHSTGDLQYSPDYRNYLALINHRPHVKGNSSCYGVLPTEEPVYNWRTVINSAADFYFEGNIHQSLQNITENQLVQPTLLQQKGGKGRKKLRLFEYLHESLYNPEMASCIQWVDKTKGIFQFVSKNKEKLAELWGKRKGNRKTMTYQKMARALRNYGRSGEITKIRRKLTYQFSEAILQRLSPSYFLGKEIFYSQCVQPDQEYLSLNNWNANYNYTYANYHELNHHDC
Outline: as §1

[14] = biological target: ELF4 (Homo sapiens, UniProt Q99607 1-663); settings: protein: recombinant; tags: N-terminal GST; dsDNA, one strand shown
ELF4, sequence (Q99607 whole entry): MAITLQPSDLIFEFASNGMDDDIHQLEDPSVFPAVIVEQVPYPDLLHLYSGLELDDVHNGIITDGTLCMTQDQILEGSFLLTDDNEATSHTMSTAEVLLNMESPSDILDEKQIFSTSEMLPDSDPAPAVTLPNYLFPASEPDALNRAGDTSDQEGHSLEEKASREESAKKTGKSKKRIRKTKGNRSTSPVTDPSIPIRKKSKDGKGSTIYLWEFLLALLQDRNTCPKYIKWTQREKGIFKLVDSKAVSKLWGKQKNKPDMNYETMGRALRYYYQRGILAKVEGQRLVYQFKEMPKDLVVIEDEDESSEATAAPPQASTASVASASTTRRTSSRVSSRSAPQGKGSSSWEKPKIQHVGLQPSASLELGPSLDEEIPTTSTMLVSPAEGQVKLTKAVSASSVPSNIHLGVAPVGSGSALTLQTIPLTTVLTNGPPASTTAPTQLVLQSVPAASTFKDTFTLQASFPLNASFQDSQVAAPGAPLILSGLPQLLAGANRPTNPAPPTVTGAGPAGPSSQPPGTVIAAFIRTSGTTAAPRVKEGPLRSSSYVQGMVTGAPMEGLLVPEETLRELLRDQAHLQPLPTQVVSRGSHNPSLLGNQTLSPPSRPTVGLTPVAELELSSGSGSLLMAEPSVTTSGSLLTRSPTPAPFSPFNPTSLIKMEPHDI
Outline: as §1

[15] = biological target: T9, ELK4 (Homo sapiens, UniProt P28324-2 1-405); settings: protein: recombinant; tags: N-terminal GST; dsDNA, one strand shown
T9 sequence: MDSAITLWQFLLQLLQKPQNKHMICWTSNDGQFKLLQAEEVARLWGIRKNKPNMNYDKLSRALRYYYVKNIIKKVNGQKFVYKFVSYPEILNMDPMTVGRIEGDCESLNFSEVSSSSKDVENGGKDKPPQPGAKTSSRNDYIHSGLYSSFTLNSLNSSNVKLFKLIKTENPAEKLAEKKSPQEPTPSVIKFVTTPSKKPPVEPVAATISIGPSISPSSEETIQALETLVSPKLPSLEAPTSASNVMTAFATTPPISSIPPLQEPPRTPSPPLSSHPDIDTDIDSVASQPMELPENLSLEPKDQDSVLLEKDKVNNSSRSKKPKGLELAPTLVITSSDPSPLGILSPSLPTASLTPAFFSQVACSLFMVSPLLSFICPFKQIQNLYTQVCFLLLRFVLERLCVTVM
Outline: as §1

[16] = biological target: T10, ETV2 (Homo sapiens, UniProt O00321 1-342); settings: protein: recombinant; tags: N-terminal GST; dsDNA, one strand shown
T10 sequence: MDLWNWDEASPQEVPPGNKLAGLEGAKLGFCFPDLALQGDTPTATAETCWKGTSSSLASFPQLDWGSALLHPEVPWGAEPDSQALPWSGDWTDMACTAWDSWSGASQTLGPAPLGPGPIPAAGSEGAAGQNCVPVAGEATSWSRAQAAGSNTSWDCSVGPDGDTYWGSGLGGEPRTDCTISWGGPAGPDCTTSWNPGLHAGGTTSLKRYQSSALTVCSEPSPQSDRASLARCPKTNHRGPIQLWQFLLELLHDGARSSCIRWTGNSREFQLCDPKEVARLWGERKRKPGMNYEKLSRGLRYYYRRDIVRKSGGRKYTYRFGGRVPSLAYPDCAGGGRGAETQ
Outline: as §1

[17] = biological target: T11, ELF3 (Homo sapiens, UniProt P78545 1-371); settings: protein: recombinant; tags: N-terminal GST; dsDNA, one strand shown
T11 sequence: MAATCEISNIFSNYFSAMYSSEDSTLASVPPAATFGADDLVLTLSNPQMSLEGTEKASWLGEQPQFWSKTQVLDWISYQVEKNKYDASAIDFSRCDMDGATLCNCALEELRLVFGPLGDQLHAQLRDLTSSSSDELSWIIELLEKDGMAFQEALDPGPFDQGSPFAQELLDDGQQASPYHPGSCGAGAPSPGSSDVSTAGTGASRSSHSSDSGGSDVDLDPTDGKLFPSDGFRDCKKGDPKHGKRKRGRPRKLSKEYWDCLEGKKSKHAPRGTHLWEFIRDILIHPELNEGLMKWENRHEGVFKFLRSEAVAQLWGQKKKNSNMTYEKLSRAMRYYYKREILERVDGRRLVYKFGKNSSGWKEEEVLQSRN
Outline: as §1

[18] = biological target: CRX (Homo sapiens, UniProt O43186 1-299); settings: protein: recombinant; tags: N-terminal GST; dsDNA, one strand shown
CRX, sequence (O43186 whole entry): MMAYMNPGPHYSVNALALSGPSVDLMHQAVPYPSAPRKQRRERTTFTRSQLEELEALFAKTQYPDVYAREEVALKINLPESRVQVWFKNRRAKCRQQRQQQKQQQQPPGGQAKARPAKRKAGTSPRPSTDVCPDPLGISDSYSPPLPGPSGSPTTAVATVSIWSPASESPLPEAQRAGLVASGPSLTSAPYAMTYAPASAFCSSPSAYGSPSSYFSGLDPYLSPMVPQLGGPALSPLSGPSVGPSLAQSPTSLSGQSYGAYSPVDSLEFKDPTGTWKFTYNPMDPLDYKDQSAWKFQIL
Outline: as §1

[19] = biological target: ETV1 (Homo sapiens, UniProt P50549 1-477); settings: protein: recombinant; tags: N-terminal GST; dsDNA, one strand shown
ETV1, sequence (P50549 whole entry): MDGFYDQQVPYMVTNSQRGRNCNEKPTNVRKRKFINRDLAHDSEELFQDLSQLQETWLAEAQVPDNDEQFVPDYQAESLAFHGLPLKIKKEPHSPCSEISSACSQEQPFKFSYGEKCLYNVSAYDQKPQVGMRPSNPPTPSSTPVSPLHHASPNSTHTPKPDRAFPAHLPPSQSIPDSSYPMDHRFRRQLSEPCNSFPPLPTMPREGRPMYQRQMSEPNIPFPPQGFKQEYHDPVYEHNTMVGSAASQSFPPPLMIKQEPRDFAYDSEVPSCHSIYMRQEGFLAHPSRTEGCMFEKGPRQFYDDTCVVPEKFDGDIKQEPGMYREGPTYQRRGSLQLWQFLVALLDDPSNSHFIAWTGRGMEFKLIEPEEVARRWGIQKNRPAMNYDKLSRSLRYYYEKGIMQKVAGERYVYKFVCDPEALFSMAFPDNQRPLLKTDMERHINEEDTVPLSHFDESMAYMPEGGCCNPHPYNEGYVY
Outline: as §1

Sequence: ATGTTA
- binding signal [1]: 1.24 fold enrichment (6-mer frequency, TF over GST control)
- binding signal [2]: 1.25 fold enrichment (6-mer frequency, TF over GST control)
- binding signal [3]: 1.26 fold enrichment (6-mer frequency, TF over GST control)
- binding signal [4]: 1.22 fold enrichment (6-mer frequency, TF over GST control)
- binding signal [5]: 1.22 fold enrichment (6-mer frequency, TF over GST control)
- binding signal [6]: 1.23 fold enrichment (6-mer frequency, TF over GST control)
- binding signal [7]: 1.13 fold enrichment (6-mer frequency, TF over GST control)
- binding signal [8]: 1.17 fold enrichment (6-mer frequency, TF over GST control)
- binding signal [9]: 1.15 fold enrichment (6-mer frequency, TF over GST control)
- binding signal [10]: 1.13 fold enrichment (6-mer frequency, TF over GST control)
- binding signal [11]: 1.25 fold enrichment (6-mer frequency, TF over GST control)
- binding signal [12]: 1.12 fold enrichment (6-mer frequency, TF over GST control)
- binding signal [13]: 1.28 fold enrichment (6-mer frequency, TF over GST control)
- binding signal [14]: 1.33 fold enrichment (6-mer frequency, TF over GST control)
- binding signal [15]: 1.23 fold enrichment (6-mer frequency, TF over GST control)
- binding signal [16]: 1.24 fold enrichment (6-mer frequency, TF over GST control)
- binding signal [17]: 1.17 fold enrichment (6-mer frequency, TF over GST control)
- binding signal [18]: 1.31 fold enrichment (6-mer frequency, TF over GST control)
- binding signal [19]: 1.3 fold enrichment (6-mer frequency, TF over GST control)
